Drawing on PubChem BioAssay (NCATS), this text covers activation, Potency and activity change, negative = inhibition for 28 compounds.

The target in assay [1] is Cellular tumor antigen p53 (Homo sapiens) (UniProt P04637). Description: Primary qHTS for small molecule compounds that upregulate eGFP-tagged delta133p53alpha (in N-terminal) cells. (AID 2060322). Also: nearly all actives have a fitted effect of over 75% in size. Also: potency is read from the fitted curve at half-maximal effect.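 As to activation: cells pre-induced with doxycycline then dosed without doxycycline; series mostly up to about 56 µM; 0% = DMSO vehicle and 100% = reference activator.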 Conditions: NCI-H358 eGFP-delta133p53alpha fluorescence, 24 h; activation: hits give high values. In outline:
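NCI-H358 cells pre-induced 24 h with 10 ng/ml doxycycline for eGFP-delta133p53alpha, plated dox-free and exposed 24 h at 37C to titrated compounds. Fixed, Hoechst-stained; gated GFP peak intensity by laser scanning cytometry, normalized to DMSO (0%) and 57.5 uM 5-azacytidine (100%).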

In assay [2] the target is Aldehyde dehydrogenase, mitochondrial (Homo sapiens) (UniProt P05091). Description: qHTS for Inhibitors of the Aldehyde Dehydrogenase Family (ALDH2) Primary screen (AID 2061308).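 Also: plate controls were vehicle for no effect and reference inhibitor for full effect; nearly all actives have a fitted effect of over 55% in size.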
Assay [3] addresses Retinaldehyde dehydrogenase 3 (Homo sapiens) (UniProt P47895). Description: qHTS for Inhibitors of the Aldehyde Dehydrogenase Family (ALDH1A3) Validation screen (AID 2061312). Also: % is scaled to controls: 0 for no effect and ±100 for the full control effect; nearly all actives have a fitted effect of over 45% in size.
For assay [4] the target is unchanged. As to the kind of experiment: qHTS for Inhibitors of the Aldehyde Dehydrogenase Family (ALDH1A3) Primary screen (AID 2061315).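 Also: plate controls were DMSO vehicle for no effect and reference inhibitor for full effect.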

“And” between values parts separate entries of the source, which are not always exact repeats. Equal entries are not always repeated. Results filed as inconclusive are left out. Values without a mark were called inactive. The source made the active and inactive calls. Calls follow the shape of the dose curve; as a rule, active = well fitted curve in the direction sought with a large enough effect; inconclusive = small, poorly fitted or top-dose-only effect, or another doubt; inactive = no such curve, though single readings can be large; an effect the other way counts as inactive or inconclusive.

Cellular tumor antigen p53 (Homo sapiens), sequence (P04637 whole entry, looked up): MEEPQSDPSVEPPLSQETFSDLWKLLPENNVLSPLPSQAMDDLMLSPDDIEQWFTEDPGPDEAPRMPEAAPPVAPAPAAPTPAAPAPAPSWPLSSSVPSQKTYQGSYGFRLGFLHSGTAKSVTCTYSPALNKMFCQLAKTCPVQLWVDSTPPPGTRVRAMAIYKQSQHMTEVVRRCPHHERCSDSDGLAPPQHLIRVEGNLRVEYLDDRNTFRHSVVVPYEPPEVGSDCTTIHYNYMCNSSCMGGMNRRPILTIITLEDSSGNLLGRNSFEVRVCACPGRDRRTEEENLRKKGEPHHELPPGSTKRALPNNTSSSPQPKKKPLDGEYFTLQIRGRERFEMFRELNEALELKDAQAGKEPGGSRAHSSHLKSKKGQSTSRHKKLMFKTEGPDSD

For the compound `COc1ccncc1C(=O)NC(=O)Nc1ccc(-c2ccccc2)c(C(F)(F)F)c1`, the activation in assay [1] is -0.477%. Also, the Potency entry in assay [2], in assay [3] and in assay [4] was “inactive” each time.
Turning to `CN(C)c1nc(Cc2ccc(NC(=O)c3ccc(C(F)(F)F)cc3)cc2)nc(N(C)C)c1CC(=O)O`, in assay [1], the activation is -14.6% and -1.43%. Besides, the Potency entry in assay [2], in assay [3] and in assay [4] was “inactive” each time.
As for `C[C@H](Nc1cc2c(-c3ccc4c(c3)OCO4)noc2cn1)c1ccccc1`, the activation in assay [1] was 4.77%. Besides, the Potency result in assay [2], in assay [3] and in assay [4] was “inactive” in each case.
As to `COc1cc2c(Nc3cc(F)c(Cl)c(Cl)c3)ncnc2cc1OCC1CCCN(C)CCC1`, the Potency in assay [1] was 23.9 µM (active). Moreover, the Potency result in assay [2], in assay [3] and in assay [4] was “inactive” in each case.
On to `Oc1ccc2nc(CN3CCC(Cc4ccccc4F)CC3)[nH]c2c1`, for which the activation in assay [1] was -1.91%. The Potency result in assay [2], in assay [3] and in assay [4] was “inactive” throughout.
For the compound `CCN(CC)C(=O)C(c1ccccc1)N1CCN(c2ccc(NC(=O)c3ccccc3-c3cccnc3)cc2F)CC1` (configuration not stated), in assay [1], the activation was -6.21%. For the same compound, the Potency result in assay [2], in assay [3] and in assay [4] was “inactive” each time.
Consider `COc1ccc(N2CCN(C(=O)c3cc4c(s3)-c3ccccc3S(=O)(=O)C4)CC2)cc1`, for which the activation in assay [1] was -13.8%. Moreover, the Potency result in assay [2], in assay [3] and in assay [4] was “inactive” each time.
With `COc1cc(Nc2nc3c(s2)CCCC3c2ccccc2)ccc1-n1cnc(C)c1` (configuration not stated), the activation in assay [1] was -18.6%. Also, the activity change, negative = inhibition is 1.32% [at 11.2 µM] in assay [2], 6.59% [at 20.1 µM] in assay [3] and 0.24% [at 11.2 µM] in assay [4].
`CCOc1c2c(c(OCC)c3ccccc13)C(=O)N(c1ccc(CC(=O)NS(=O)(=O)c3ccccc3)cc1)C2`: the activation in assay [1] was -25.3%. The Potency entry in assay [2], in assay [3] and in assay [4] was “inactive” throughout.
Turning to `CC(=O)N(C)C1(c2ccccc2)CCN(CCC[C@]2(c3ccc(Cl)c(Cl)c3)CCCN(C(=O)c3ccccc3)C2)CC1`, the activation in assay [1] is 16.9%. For the same compound, the Potency result in assay [2], in assay [3] and in assay [4] was “inactive” throughout.
Consider `Cc1[nH]c2ccccc2c1CC(=O)N[C@@H](Cc1ccccc1)C(=O)N(C)c1ccccc1`, for which, in assay [1], the activation was 22.9%. The Potency entry in assay [2], in assay [3] and in assay [4] was “inactive” each time.
On to `C=CC(=O)N1CCN(C(=O)c2cc(-c3cc(Cl)ccc3Cl)c(Cl)cc2OC)CC1`, for which, in assay [1], the activation is -7.64%. For the same compound, the Potency entry in assay [2], in assay [3] and in assay [4] was “inactive” each time.
For `CCOC(=O)[C@H](CCc1ccccc1)CC1(C(=O)N[C@H]2CCc3ccccc3N(CC(=O)O)C2=O)CCCC1`, in assay [1], the activation was 6.21%. The Potency entry in assay [2], in assay [3] and in assay [4] was “inactive” each time.
For the compound `O=C(c1ccccn1)c1cnn2c(-c3ccncc3)ccnc12`, the activation in assay [1] was -7.16%. The Potency entry in assay [2], in assay [3] and in assay [4] was “inactive” in each case.
Regarding `OCC(Cc1ccccc1)Nc1nc(Oc2ccc3c(c2)CCC3)nc2c1ncn2Cc1ccc(-c2ccccc2)cc1` (configuration not stated), the activation in assay [1] is 6.21%. The Potency entry in assay [2], in assay [3] and in assay [4] was “inactive” each time.
In the case of `C[C@@H]([C@@H](O)c1ccc(O)cc1)N1CCC(O)(c2ccccc2)CC1`, the activation in assay [1] is 5.25%. The Potency result in assay [2], in assay [3] and in assay [4] was “inactive” in each case.
`C#CCN(Cc1cc2c(=O)n(C)c(CN3CCN(C)CC3)nc2cc1Cl)c1ccc(C(=O)NCc2cccnc2)cc1`: the activation in assay [1] is 0.955%. Moreover, the Potency result in assay [2], in assay [3] and in assay [4] was “inactive” in each case.
For the compound `CC(C)[C@@H]1C(=O)N(S(C)(=O)=O)[C@@H]2CCN(C(=O)/C=C/CN3CCCCC3)[C@H]21`, in assay [1], the activation is 8.11%. In addition, the Potency entry in assay [2], in assay [3] and in assay [4] was “inactive” throughout.
Regarding `CCC[C@@]1(CCc2ccccc2)CC(O)=C([C@H](CC)c2cccc(NS(=O)(=O)c3ccc(C(F)(F)F)cn3)c2)C(=O)O1`, the activation in assay [1] was -3.82%. Moreover, the Potency entry in assay [2], in assay [3] and in assay [4] was “inactive” in each case.
In the case of `O=S(=O)(Nc1ccccc1N1CCCCC1)c1ccc(Cl)s1`, in assay [1], the activation is -11.9%. In addition, the Potency entry in assay [2], in assay [3] and in assay [4] was “inactive” each time.
Turning to `CC(C)N(CCCCOCC(=O)NS(C)(=O)=O)c1cnc(-c2ccccc2)c(-c2ccccc2)n1`, the activation in assay [1] is -4.77%. For the same compound, the Potency result in assay [2], in assay [3] and in assay [4] was “inactive” each time.
As to `O=C1NC(=O)C(c2cn3c4c(cccc24)CCC3)C1c1c[nH]c2ccccc12` (configuration not stated), the activation in assay [1] is 18.6%. In addition, the Potency entry in assay [2], in assay [3] and in assay [4] was “inactive” in each case.
`CCC(C)c1ccc(NC(=O)Cn2cnc3c2c(=O)n(C)c(=O)n3C)cc1` (configuration not stated): in assay [1], the activation is 11.5%. In addition, the Potency result in assay [2], in assay [3] and in assay [4] was “inactive” throughout.
For the compound `COc1cc(Nc2nc3ccccc3nc2NS(=O)(=O)c2cccc(NC(=O)c3ccc(C)c(OC)c3)c2)cc(OC)c1`, the activation in assay [1] is 10%. The Potency entry in assay [2], in assay [3] and in assay [4] was “inactive” throughout.
As to `C/C(=C\C(=O)OCCCCCCCCC(=O)O)C[C@@H]1OC[C@H](C[C@@H]2O[C@H]2[C@@H](C)[C@H](C)O)[C@@H](O)[C@H]1O`, the activation in assay [1] was -7.64%. Further, the Potency result in assay [2], in assay [3] and in assay [4] was “inactive” in each case.
As for `CN(C)c1nc(NC2CCC(NCCc3ccc(Br)cc3OC(F)(F)F)CC2)nc2ccccc12` (configuration not stated), the Potency in assay [1] was 13.5 µM (active). Further, the Potency entry in assay [2], in assay [3] and in assay [4] was “inactive” throughout.
Consider `CN(C)CCn1cc(-c2ccc(F)cc2)c(-n2cccc2)n1`, for which the activation in assay [1] was -10.5%. Further, the Potency entry in assay [2], in assay [3] and in assay [4] was “inactive” throughout.
Consider `CC(C)c1nnc(-c2ccc(-c3ccccc3)nc2)n1-c1cccc2nonc12`, for which the activation in assay [1] is -5.73%. Besides, the Potency result in assay [2], in assay [3] and in assay [4] was “inactive” in each case.
